Measurements from PubChem BioAssay (Tox21).
Results filed as inconclusive are left out. Activity calls are given as the source filed them. Unless noted, calls come from the whole dose curve; as a rule, active = well fitted curve in the direction sought with a large enough effect in the repeat runs; inconclusive = weak or mixed curves; inactive = no such curve, though single readings can be large; an effect the other way counts as inactive or inconclusive.

Key:
[1] = qHTS assay to identify small molecule agonists of the RXR signaling pathway - cell viability counter screen (AID 1159529); note: nearly all actives have a fitted effect of over 50% in size; note: potency is the fitted concentration of half-maximal effect
Outline: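 Counter screen: CellTiter-Glo luminescence. Cells: RXR-alpha-UAS-bla HEK 293T. Medium: 2% charcoal-stripped FBS. Treatment: 16 h, 37 C. Reagent incubation: 30 min, RT.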

[2] = qHTS assay to identify small molecule antagonists of the retinoid acid receptor (RAR) signaling pathway - cell viability counter screen (AID 1159551); note: nearly all actives have a fitted effect of over 35% in size; note: potency is the fitted concentration of half-maximal effect
Outline: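 Cytotoxicity counter screen: ATP content quantified by CellTiter-Glo luminescence in C3RL4 cells treated 6 hr at 37 C with compound and retinol (1 uM final). Cells plated at 1,000/well and cultured overnight before dosing.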

[3] = qHTS assay to identify small molecule antagonists of the retinoic acid receptor (RAR) signaling pathway (AID 1159552; note: nearly all actives have a fitted effect of over 50% in size; note: potency is the fitted concentration of half-maximal effect)
Outline: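 Antagonism of retinol-induced RARE reporter activity was measured in C3RL4 cells. Exposure to compounds and 1 uM final retinol lasted 6 hr at 37 C, with luminescence as endpoint.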

[4] = qHTS assay to identify small molecule agonists of the retinoic acid receptor (RAR) signaling pathway (AID 1159553); note: % is set by controls: 0 for no effect and ±100 for the full control effect
Outline: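 Luminescence was measured 30 min after luciferase reagent addition at room temperature. Before that, C3RL4 reporter cells (1,000 per well, plated overnight) were treated with compound for 6 hr at 37 C and 5% CO2.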

[5] = qHTS assay to identify small molecule antagonists of the estrogen related receptor (ERR) signaling pathway from Tox21 library - cell viability counter screen (AID 1224834); note: nearly all actives have a fitted effect of over 30% in size; note: potency is the fitted concentration of half-maximal effect
Outline: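 CellTiter-Fluor fluorescence, read after 30 min at 37 C, measures viability of ERR cells. Cells plated at 2,000/well and incubated 6 h before pin-tool compound addition, then exposed 17.5 hours at 37 C.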

[6] = molecular target: Luciferin 4-monooxygenase (Photinus pyralis) (UniProt P08659); test: qHTS assay to identify small molecule inhibitors of firefly luciferase (AID 1224835); note: nearly all actives have a fitted effect of over 25% in size; note: potency is the fitted concentration of half-maximal effect
Outline: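 Quantitative HTS format; KM concentrations of both substrates. Purified P. pyralis FLuc activity quantified from luminescence images.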

[7] = qHTS assay to identify small molecule agonists of the constitutive androstane receptor (CAR) signaling pathway - cell viability counter screen (AID 1224836); note: nearly all actives have a fitted effect of over 45% in size; note: potency is the fitted concentration of half-maximal effect
Outline: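 Double-stable HepG2 hepatoma cells (hCAR plus CYP2B6-2.2kb) are treated for 23 h at 37 C with test compounds in 15-point concentration series. PK11195 at 0.75 uM final is co-added. Cell viability is quantified by CellTiter-Fluor.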

[8] = qHTS assay to identify small molecule antagonists of the constitutive androstane receptor (CAR) signaling pathway - cell viability counter screen (AID 1224837); note: nearly all actives have a fitted effect of over 45% in size; note: potency is the fitted concentration of half-maximal effect
Outline: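 Cytotoxicity counter-screen: CellTiter-Fluor fluorescence after 23 h compound exposure (15-point qHTS) in double-stable HepG2-CYP2B6-hCAR cells, with 50 nM CITCO added.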

[9] = molecular target: Nuclear receptor subfamily 1 group I member 3 (Homo sapiens) (UniProt Q14994); test: qHTS assay to identify small molecule antagonists of the constitutive androstane receptor (CAR) signaling pathway (AID 1224838);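 note: HepG2 cells stably expressing hCAR with CYP2B6 luciferase reporter stimulated by CITCO; nearly all actives have a fitted effect of over 40% in size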; note: potency is the fitted concentration of half-maximal effect
Outline: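 Antagonism measured as luciferase signal (ONE-Glo, 30 min, room temperature) in CAR-stimulated cells: HepG2-CYP2B6-hCAR double-stable line exposed 24 hr at 37 C to compound in a 15-point series plus 50 nM CITCO.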

[10] = molecular target: Nuclear receptor subfamily 1 group I member 3 (Homo sapiens) (UniProt Q14994); test: qHTS assay to identify small molecule agonists of the constitutive androstane receptor (CAR) signaling pathway (AID 1224839); note: nearly all actives have a fitted effect of over 15% in size; note: potency is the fitted concentration of half-maximal effect;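 for activation: HepG2 cells stably carrying human CAR and a CYP2B6 luciferase reporter; series mostly up to about 92 µM; % is set by controls: 0 for no effect and ±100 for the full control effect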
Outline: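 Readout: firefly luciferase luminescence via ONE-Glo. System: HepG2 double-stable for hCAR and CYP2B6-2.2kb. Conditions: 15-point compound titration, PK11195 at 0.75 uM final, 24 h incubation.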

[11] = qHTS assay to identify small molecule antagonists of the estrogen related receptor signaling pathway with the pleiotropic PPARgamma coactivator (PGC) from Tox21 10K library - cell viability counter screen (AID 1224840; active = well fitted cell-killing curve with a large enough effect in the repeat runs, not every such curve was filed as active; note: nearly all actives have a fitted effect of over 40% in size; note: potency is the fitted concentration of half-maximal effect)
Outline: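 Counter-screen for cytotoxicity: after 17.5 h compound exposure at 37 C, CellTiter-Fluor reagent added to PGC/ERR cells for 30 min and fluorescence read. Cells were seeded at 2,000 per well 6 h before dosing.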

[12] = qHTS assay to identify small molecule antagonists of the estrogen related receptor signaling pathway with the pleiotropic PPARgamma coactivator (PGC) from Tox21 10K library (AID 1224841; call rule not given here; note: actives are mostly falling curves and most rising ones were filed inactive; nearly all actives have a fitted effect of over 50% in size; note: potency is the fitted concentration of half-maximal effect)
Outline: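 Luminescence (One-Glo, 30 min at room temperature) after 18 h compound treatment at 37 C of PGC/ERR reporter cells plated at 2,000 cells/well and settled 6 h beforehand.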

[13] = qHTS assay to identify small molecule agonists of the estrogen related receptor signaling pathway with the pleiotropic PPARgamma coactivator (PGC) from Tox21 10K library (AID 1224842); note: % is set by controls: 0 for no effect and ±100 for the full control effect; nearly all actives have a fitted effect of over 15% in size
Outline: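 PGC/ERR reporter cells (NTP line) were seeded 2,000 per well, rested 6 h at 37 C/5% CO2, then pin-dosed with compounds in DMSO for 18 h at 37 C; luciferase read by One-Glo luminescence after 30 min at room temperature.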

[14] = molecular target: Thyrotropin receptor (Homo sapiens) (UniProt P16473); test: qHTS assay to identify small molecule agonists of the thyroid stimulating hormone receptor (TSHR) signaling pathway (AID 1224843; calls by dose curve; note: nearly all actives have a fitted effect of over 45% in size; note: potency is the fitted concentration of half-maximal effect)
Outline: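 Compounds are titrated over 15 concentrations, in triplicate, onto TSHR-HEK293 cells seeded at 800/well. Plates sit 30 min at room temperature before cAMP-d2 and anti-cAMP cryptate are added; signal is read after a further hour.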

[15] = qHTS assay to identify small molecule antagonists of the estrogen related receptor (ERR) signaling pathway - cell viability counter screen (AID 1224818);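 note: potency is the fitted concentration of half-maximal effect; viability measured after 17.5 h of compound exposure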
Outline: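 Cytotoxicity counter screen: fluorescence from CellTiter-Fluor, added after 17.5 h compound exposure at 37 C and read 30 min later. ERR cell line seeded at 2,000 cells/well, preincubated 6 h before dosing.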

[16] = qHTS assay to identify small molecule antagonists of the estrogen related receptor (ERR) signaling pathway (AID 1224819; note: potency is the fitted concentration of half-maximal effect; nearly all actives have a fitted effect of over 50% in size)
Outline: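 LOPAC library screened for antagonism as reduced One-Glo luminescence in ERR reporter cells (2,000/well). Compounds were added after 6 h pre-incubation and left 18 h at 37C; reading followed a 30 min room-temperature reagent step.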

[17] = qHTS assay to identify small molecule agonists of the estrogen related receptor (ERR) signaling pathway (AID 1224820); note: % is set by controls: 0 for no effect and ±100 for the full control effect
Outline: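 An ERR cell line provided by NTP was seeded at 2,000 cells per well and allowed to settle for 6 h before compounds in DMSO were added. After 18 h at 37 C, luciferase activity was measured by One-Glo luminescence.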

[18] = tested on: estrogen-related receptor alpha (ERRalpha) with PGC-1alpha coactivator, human; test: qHTS assay to identify small molecule antagonists of the estrogen related receptor signaling pathway with the pleiotropic PPARgamma coactivator (PGC) (AID 1224821; calls by dose curve)
Outline: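 A PGC/ERR cell line supplied by NTP is seeded, allowed 6 h at 37 C, and treated with test compounds in DMSO for 18 h. Signal is then measured as luciferase luminescence using One-Glo.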

[19] = qHTS assay to identify small molecule antagonists of the estrogen related receptor signaling pathway with the pleiotropic PPARgamma coactivator (PGC) cell viability counter screen (AID 1224822; note: potency is the fitted concentration of half-maximal effect)
Outline: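 Viability counter-screen read by fluorescence intensity after 30 min with CellTiter-Fluor at 37 C; PGC/ERR reporter cells were exposed to compounds for 17.5 h at 37 C following a 6 h preincubation.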

[20] = qHTS assay to identify small molecule agonists of the estrogen related receptor signaling pathway with the pleiotropic PPARgamma coactivator (PGC) (AID 1224823); note: % is set by controls: 0 for no effect and ±100 for the full control effect
Outline: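 Compounds dissolved in DMSO are added by pin tool to PGC/ERR cells that have settled for 6 h, and incubation continues 18 h at 37 C. Reporter output is measured as One-Glo luminescence.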

Nuclear receptor subfamily 1 group I member 3 (Homo sapiens), sequence (Q14994 whole entry, looked up): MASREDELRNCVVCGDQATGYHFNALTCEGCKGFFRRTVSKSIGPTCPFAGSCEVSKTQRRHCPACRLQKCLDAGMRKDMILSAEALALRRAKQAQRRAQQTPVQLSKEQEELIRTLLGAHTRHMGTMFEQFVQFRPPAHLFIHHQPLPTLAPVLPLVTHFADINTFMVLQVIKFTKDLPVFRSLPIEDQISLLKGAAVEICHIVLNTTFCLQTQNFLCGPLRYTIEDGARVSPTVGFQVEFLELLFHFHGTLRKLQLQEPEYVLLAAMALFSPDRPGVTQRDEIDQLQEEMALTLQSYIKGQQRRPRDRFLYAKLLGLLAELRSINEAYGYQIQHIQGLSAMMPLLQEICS
Luciferin 4-monooxygenase (Photinus pyralis), sequence (P08659 whole entry, looked up): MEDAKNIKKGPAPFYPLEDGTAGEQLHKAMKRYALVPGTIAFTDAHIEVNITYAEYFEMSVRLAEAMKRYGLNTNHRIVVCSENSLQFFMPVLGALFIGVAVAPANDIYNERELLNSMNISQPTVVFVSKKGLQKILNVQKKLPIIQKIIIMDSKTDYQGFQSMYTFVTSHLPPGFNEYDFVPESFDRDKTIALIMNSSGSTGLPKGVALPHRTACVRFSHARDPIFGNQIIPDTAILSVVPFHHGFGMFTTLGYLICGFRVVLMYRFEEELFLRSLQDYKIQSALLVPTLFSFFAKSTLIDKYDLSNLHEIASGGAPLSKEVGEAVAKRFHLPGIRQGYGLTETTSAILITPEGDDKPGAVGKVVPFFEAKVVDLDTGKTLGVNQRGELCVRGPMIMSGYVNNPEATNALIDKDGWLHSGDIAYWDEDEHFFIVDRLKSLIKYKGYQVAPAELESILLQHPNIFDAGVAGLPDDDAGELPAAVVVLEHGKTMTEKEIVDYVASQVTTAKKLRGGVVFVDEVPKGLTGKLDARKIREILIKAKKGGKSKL
Thyrotropin receptor (Homo sapiens), sequence (P16473 whole entry, looked up): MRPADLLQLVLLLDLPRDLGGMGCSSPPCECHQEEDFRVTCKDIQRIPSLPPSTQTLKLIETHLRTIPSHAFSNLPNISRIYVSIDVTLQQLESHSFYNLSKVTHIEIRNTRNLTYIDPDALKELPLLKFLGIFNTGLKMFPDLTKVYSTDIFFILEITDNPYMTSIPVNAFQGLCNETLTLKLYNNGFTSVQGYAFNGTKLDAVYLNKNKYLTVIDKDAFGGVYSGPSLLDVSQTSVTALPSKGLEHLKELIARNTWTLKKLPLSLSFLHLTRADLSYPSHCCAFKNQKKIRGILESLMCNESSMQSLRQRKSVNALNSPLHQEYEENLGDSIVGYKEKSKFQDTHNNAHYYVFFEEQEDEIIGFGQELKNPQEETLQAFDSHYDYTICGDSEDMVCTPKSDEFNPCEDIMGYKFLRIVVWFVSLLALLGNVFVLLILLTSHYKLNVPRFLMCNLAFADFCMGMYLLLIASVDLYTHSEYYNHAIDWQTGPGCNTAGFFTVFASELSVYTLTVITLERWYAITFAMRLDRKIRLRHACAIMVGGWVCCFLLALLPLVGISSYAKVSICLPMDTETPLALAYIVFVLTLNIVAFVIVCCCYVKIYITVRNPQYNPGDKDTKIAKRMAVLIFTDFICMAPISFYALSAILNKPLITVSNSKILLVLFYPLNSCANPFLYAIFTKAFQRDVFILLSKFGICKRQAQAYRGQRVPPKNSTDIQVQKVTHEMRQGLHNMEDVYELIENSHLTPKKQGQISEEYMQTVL

CN(C)c1ccc(C2(c3ccc(N(C)C)cc3)OC(=O)c3cc(N(C)C)ccc32)cc1
inactive: Potency [1] | Potency [2] | Potency [3] | Potency [4] | Potency [5] | Potency [6] | Potency [7] | Potency [8] | Potency [9] | Potency [10] | Potency [11] | Potency [12] | Potency [13] | Potency [14]

CN(C)[C@@H]1C(=O)C(C(N)=O)=C(O)[C@@]2(O)C(=O)C3=C(O)c4c(O)cccc4C[C@H]3C[C@@H]12
active: Potency [12] 26.6 µM
inactive: Potency [1] | Potency [2] | Potency [3] | Potency [4] | Potency [5] | Potency [6] | Potency [7] | Potency [8] | Potency [9] | Potency [10] | Potency [11] | Potency [13] | Potency [14]

CO[Si](CCCNc1ccccc1)(OC)OC
inactive: Potency [1] | Potency [2] | Potency [3] | Potency [4] | Potency [5] | Potency [6] | Potency [7] | Potency [8] | Potency [9] | Potency [10] | Potency [11] | Potency [14]

O=C(NO)C1(NS(=O)(=O)c2ccc(Oc3ccc(F)cc3)cc2)CCOCC1
inactive: Potency [1] | Potency [2] | Potency [3] | Potency [4] | Potency [5] | Potency [6] | Potency [7] | Potency [8] | Potency [13]

Cc1oc(-c2ccccc2)nc1CCC(=O)c1ccc(CC2SC(=O)NC2=O)cc1 (centres undefined)
inactive: Potency [1] | Potency [2] | Potency [3] | Potency [4] | Potency [6] | Potency [7] | Potency [8] | Potency [9] | Potency [10] | Potency [11] | Potency [12] | Potency [13] | Potency [14]

C/C=C(\C)C(=O)OCc1ccccc1
active: Potency [6] 63.3 µM
inactive: Potency [1] | Potency [2] | Potency [3] | Potency [5] | Potency [7] | Potency [8] | Potency [11] | Potency [12] | Potency [13] | Potency [14]

CCc1cc(Cc2cc(CC)cc(C(C)(C)C)c2O)c(O)c(C(C)(C)C)c1
inactive: Potency [6] | Potency [10] | Potency [13] | Potency [14]
active: Potency [1] 13.8 µM | Potency [2] 68.6 µM | Potency [3] 27.3 µM | Potency [5] 54.5 µM | Potency [7] 61.1 µM | Potency [8] 61.1 µM | Potency [9] 21.7 µM | Potency [11] 43.3 µM | Potency [12] 27.3 µM

NC(=O)NS(=O)(=O)c1ccc(N)cc1
inactive: Potency [1] | Potency [2] | Potency [3] | Potency [4] | Potency [6] | Potency [7] | Potency [8] | Potency [9] | Potency [10] | Potency [14]

CCCCCCCCNC(C)C(O)c1ccc(SC(C)C)cc1 (centres undefined)
active: Potency [1] 9.52 µM | Potency [2] 26.6 µM | Potency [3] 13.3 µM | Potency [5] 26.6 µM | Potency [7] 29.8 µM | Potency [8] 29.8 µM | Potency [11] 29.8 µM
inactive: Potency [6] | Potency [13]

C[n+]1cc2c3c(ccc2c2ccc4cc5c(cc4c21)OCO5)OCO3
active: Potency [1] 1.47 µM | Potency [2] 3.66 µM | Potency [3] 1.83 µM | Potency [15] 2.87 µM | Potency [16] 3.1 µM | Potency [18] 2.28 µM | Potency [19] 0.944 µM | Potency [5] 2.91 µM | Potency [6] 6.74 µM | Potency [7] 2.91 µM | Potency [8] 2.59 µM | Potency [9] 2.91 µM | Potency [12] 7.3 µM
inactive: outcome [17] | outcome [20] | activation [10] -21.2% [at 19 µM] | activation [13] -34.9% [at 19 µM] | activation [14] -8.77% [at 19 µM]

Nc1nc2ccccc2n1Cc1ccc(F)cc1
inactive: Potency [1] | Potency [2] | Potency [3] | Potency [4] | Potency [6] | Potency [9] | Potency [11] | Potency [12] | Potency [13] | Potency [14]
active: Potency [10] 15 µM

C[C@H]1[C@H]2CC[C@H]3[C@@H]4CC=C5C[C@@H](N(C)C)CC[C@]5(C)[C@H]4CC[C@]23CN1C
inactive: Potency [1] | Potency [2] | Potency [3] | Potency [4] | Potency [6] | Potency [8] | Potency [10] | Potency [11] | Potency [12] | Potency [13] | Potency [14]

CCC(C)(C)C1CCCCC1OC(C)=O (centres undefined)
inactive: Potency [1] | Potency [2] | Potency [3] | Potency [5] | Potency [6] | Potency [7] | Potency [8] | Potency [9] | Potency [10] | Potency [11] | Potency [12] | Potency [13] | Potency [14]

CCCCC(CC)CN=C(N)NC(N)=NCCCCCCN=C(N)NC(N)=NCC(CC)CCCC (centres undefined)
active: Potency [1] 8.49 µM | Potency [2] 29.8 µM | Potency [3] 11.9 µM | Potency [5] 11.9 µM | Potency [7] 26.6 µM | Potency [8] 23.7 µM | Potency [12] 23.7 µM
inactive: Potency [6] | Potency [13]

Cc1cc(=O)oc2cc(N(C)C)ccc12
inactive: Potency [1] | Potency [2] | Potency [3] | Potency [4] | Potency [9] | Potency [12] | Potency [13] | Potency [14]
active: Potency [10] 61.1 µM

CCCC(c1cc(C(C)(C)C)c(O)cc1C)c1cc(C(C)(C)C)c(O)cc1C
active: Potency [1] 11.1 µM | Potency [2] 27.6 µM | Potency [3] 27.6 µM | Potency [5] 19.6 µM | Potency [7] 39 µM | Potency [8] 31 µM | Potency [9] 24.6 µM | Potency [11] 22 µM | Potency [12] 24.6 µM | Potency [14] 6.19 µM
inactive: Potency [6] | Potency [10] | Potency [13]
